Results published in paper PMC5540273 (PLoS ONE, 2017).
pKd: −log10 of the molar value.
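Further: kd values determined as follow-up on hits from a single-replicate KINOMEscan panel screen.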

What follows are compounds tested on CDKL2.
Work on `O=C(Nc1n[nH]c2nc(-c3nccs3)c(Br)cc12)C1CCCC1` [SB-742609] yielded a pKd of 6.30.
`O=C(Nc1n[nH]c2nc(-c3nccs3)c(Br)cc12)C1CC1` [SB-742251] was tested, and the pKd was 6.32.
With `O=C(Nc1n[nH]c2cc(-c3cccc(F)c3F)ccc12)C1CC1` [SB-733894] the pKd was 6.52.

Each compound was assayed on CIT.
In the case of `Cc1ccc(NC(=O)Nc2cccc(Cl)c2)cc1-c1ccc(C(=O)Nc2ccncc2)cc1` [GSK1398468], the pKd was 6.82.
With `Cc1cccc(-c2nc(Nc3ccncc3)c3ccccc3n2)n1` [GW855857] the pKd was 6.36.
`O=C(Nc1ccccc1)Nc1cccc(Oc2ccc3nccn3n2)c1` showed a pKd of 8.96.

What follows are compounds tested on CLK3.
`COc1ccc(Nc2nccc(NCCNC(=O)Nc3ccccc3F)n2)cc1` [GSK1379901] gave a pKd of less than 5.00.
In the case of `COc1cc2nccc(Nc3ccc(NC(=O)c4ccc(C)cc4)c(O)c3)c2cc1OC.Cl` [GW440132], the pKd was less than 5.00.
Work on `Cn1cncc1-c1ccc2ncnc(Nc3ccc(OCc4ccccc4)cc3)c2c1` [GW320571] yielded a pKd of less than 5.00.

Each compound was assayed on CSF1R.
Compound `CC(=O)Nc1nc2cnc(Nc3cc(NC(=O)c4cccc(CCC#N)c4)ccc3C)nc2s1` has a pKd of less than 5.00.
`O=C(Nc1ccccc1)Nc1cccc(Oc2ccc3nccn3n2)c1` gave a pKd of 7.57.
Work on `Cn1ccc2ncnc(Oc3ccc(NC(=O)Nc4ccccc4)cc3)c21` yielded a pKd of 7.09.

The compounds below were run on CSNK1E.
`COc1ccc(Nc2nccc(NCCNC(=O)Nc3ccccc3F)n2)cc1` [GSK1379901] gave a pKd of less than 5.00.
`Cn1cncc1-c1ccc2ncnc(Nc3ccc(OCc4ccccc4)cc3)c2c1` [GW320571] gave a pKd of less than 5.00.
`CN(C)CCN(C)C(=O)c1cc(-c2ccncc2)c(-c2ccc(Cl)c(O)c2)o1.Cl.Cl` [SB-710397] gave a pKd of 6.39.
`CC(C)(C)c1ccc(C(=O)Nc2cn3cc(-c4cccnc4)ccc3n2)cc1` was tested, and the pKd was 6.96.

The compounds below were run on CSNK2A2.
For `Clc1cc(Cl)cc(Nc2ccnc(Nc3cc(Cl)cc(Cl)c3)n2)c1` [GSK175726], the pKd was less than 5.00.
Work on `Nc1ncnc2[nH]c(-c3ccccc3)nc12` [AH5015] yielded a pKd of 5.96.
`Cc1cccc(-c2nc(Nc3ccc4[nH]ncc4c3)c3ccccc3n2)n1` [GW857175] showed a pKd of 7.38.
`COc1ccccc1CNC(=O)c1cc(C(=O)c2ccccc2C)c[nH]1` [GSK364507] gave a pKd of 5.29.
`Fc1cc(Cl)ccc1Nc1ccnc2cc(-c3ccc(CN4CCCCC4)o3)ccc12` [GW560116] gave a pKd of less than 5.00.
For `COc1cc2ncnc(Nc3ccc4nc(-c5ccccc5)[nH]c4c3)c2cc1OC.Cl` [GW282450], the pKd was less than 5.00.
